High-throughput results deposited in PubChem BioAssay by several laboratories.
Insulin prom inh: TRM-6 insulin promoter activity inhibition | hit rate 0.9% among 130,000 | AID 1273 | inhibition, % at 2 µM | TRM-6 cells (human fetal islet line), insulin promoter-eGFP reporter, imaging; reporter expression induced with tamoxifen;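 active = inhibition above the mean plus 3 SD, with well images judged a real hit on visual review, cut at about 60% in these data, passing the limit was not always enough; inconclusive = inhibition over the cutoff but images rejected on review; inactive = inhibition not above the cutoff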
SDO1 yeast rescue: compounds rescuing growth of sdo1-depleted yeast, bone marrow failure model. S. cerevisiae sdo1-depleted JHY4D growth rescue, OD600 30 h; active compounds read high; pdr5 snq2 efflux-pump mutant strain. z-score at 10 µM. hit rate 0.21% among 140,000. AID 817;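 active = z-score above 3 at both the 24 hr and the 30 hr optical density reads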
Measles CPE: protection of cells from measles virus | hit rate 1.5% among 140,000 | Measles virus-infected cells, CPE protection, absorbance | protection (pct of control), % at 4 µM; in the data active = protection mostly above about 24%, no sharp cut-off; inactive = mostly below about 26%
ROMK primary: modulators of human ROMK potassium channel. P48048. B-score at 10 µM. Tet-inducible ROMK, thallium flux fluorescence; actives lie on both sides. hit rate 2% among 130,000;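 active = signal ratio slope over the read window, or its plate-corrected B-score, at least 3 SD from the plate mean, either direction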;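 also: B-score of the F/F0 ratio slope over 7 to 12 s after thallium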
Target sequence (P48048 whole entry, looked up): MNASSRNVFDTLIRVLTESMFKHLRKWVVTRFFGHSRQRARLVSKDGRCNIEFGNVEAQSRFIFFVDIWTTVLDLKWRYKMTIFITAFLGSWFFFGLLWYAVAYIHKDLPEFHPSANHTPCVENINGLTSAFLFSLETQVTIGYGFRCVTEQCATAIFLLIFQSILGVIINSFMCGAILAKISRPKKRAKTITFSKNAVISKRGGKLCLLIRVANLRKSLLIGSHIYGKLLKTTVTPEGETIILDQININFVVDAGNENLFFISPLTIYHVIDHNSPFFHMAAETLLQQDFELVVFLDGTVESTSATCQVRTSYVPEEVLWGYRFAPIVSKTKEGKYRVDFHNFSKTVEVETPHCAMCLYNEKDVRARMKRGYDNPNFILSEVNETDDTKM
ROMK hit retest: confirmation of human ROMK potassium channel modulators; shares compounds with ROMK primary; ROMK thallium flux, fluorescence ratio; active compounds read low; normalized thallium flux (F/F0 slope) at 10 µM; hit rate 54% among 3,000;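 active = Flux at 10 µM at least 3 SD below or above vehicle control mean in one or both replicates; inconclusive = no clear call, values can overlap the other calls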
Numbers stand for hits; . = inactive; ? = inconclusive; / = no result shown. Sampled rows, rich in hits. Any-hit rate of the full collection: about 3%.

SMILES	Insulin prom inh	SDO1 yeast rescue	Measles CPE	ROMK primary	ROMK hit retest
CC(C)=CC(=O)OCc1cc([N+](=O)[O-])cc2c1OCOC2	/	/	/	.	/
N#Cc1cc2cc3ccccc3nc2n2c(=O)c3ccccc3nc12	.	/	/	/	0.056
Cn1nccc1C(=O)Nn1cnnc1	/	.	.	.	/
COc1ccc2c(CC(=O)Nc3ccc(OC)nc3)coc2c1	.	/	/	.	/
CSc1nnc(C)c(/C=C/Nc2ccc(F)cc2F)n1	/	/	/	.	/
Cc1cc(C)c2[nH]c(=O)c(C(c3nnnn3C(C)(C)C)N(Cc3ccco3)CC3CCCO3)cc2c1 (configuration not stated)	.	.	.	-3.3	0.058
CN1CCN(C(=O)NCC23CC4CC(CC(C4)C2)C3)CC1	/	/	/	.	/
COc1cc(NC(=O)c2cc(-c3cccs3)on2)cc(OC)c1OC	/	.	.	4.1	.
N#C/C(=C\c1ccccc1)c1nc2ncccc2[nH]1	/	.	56	-2.5	0.053
C=CCNc1nc(-c2ccc(O)c(C(N)=O)c2)cs1	.	.	.	.	.
COc1ccc(-n2nc(C#N)c(Cl)cc2=O)cc1	.	/	/	-2.8	0.052
CC1C/C(=C/c2ccco2)C(=O)/C(=C/c2ccco2)C1 (configuration not stated)	.	.	.	.	/
CSc1nc2ccc(S(=O)(=O)NC3CCCCC3)cc2s1	.	.	.	-2.38	?
C=CCn1c(C(CC)CC)nc2ccccc21	/	/	/	.	/
CCC(=O)n1nc(-c2ccc(Cl)cc2)nc1SC	.	.	.	.	/
Cc1ccc(C2C3CSCC=C3C(C#N)=C(N)C2(C#N)C#N)cc1 (configuration not stated)	.	.	.	.	/
CCOC(=O)COc1ccc(Br)cc1/C=C/c1[nH]c(=O)[nH]c(=O)c1[N+](=O)[O-]	/	/	/	-2.7	0.051
Cc1cccc(-c2nc(CS(=O)CC(=O)NCCCSC3CCCCC3)c(C)o2)c1 (configuration not stated)	/	.	.	-4	0.059
O=C(Nc1cccc(C(F)(F)F)c1)n1cc(-c2ccccn2)c(N2CCOCC2)n1	.	/	/	.	/
O=C(N/N=C/c1ccc(O)cc1O)/C(=C/c1ccccc1)CCO	/	.	.	/	/
CC1(C)CC(NC(=O)c2c(N)no[n+]2[O-])CC(C)(C)N1	.	/	/	.	/
CC(C(Sc1ccccc1N)c1ccccc1)[N+](=O)[O-] (configuration not stated)	/	/	/	-5.07	0.0418
O=C(COc1ncnc2scc(-c3ccc(Cl)cc3)c12)NCc1ccco1	.	.	.	/	0.061
CCCn1c(=S)[nH]c2cc(C(=O)N3CCCC(C(=O)OCC)C3)ccc2c1=O (configuration not stated)	.	.	.	-3.2	0.06
CC(C)(C)c1ccc(OCC(O)CSc2ncn[nH]2)cc1 (configuration not stated)	.	.	.	.	/
SMILES	Insulin prom inh	SDO1 yeast rescue	Measles CPE	ROMK primary	ROMK hit retest
CN(C)/N=C/c1c(O)ccc2ccccc12	.	.	.	.	/
Cc1cc(C)c(C#N)c(Oc2ccc(O)cc2)n1	.	.	.	/	/
CCOC(=O)COn1c(=O)c(-c2cccs2)[n+]([O-])c2ccccc21	.	.	.	-4.18	0.059
COc1cc(CNCCc2ccccc2)ccc1OCc1ccc(Cl)nc1	.	.	.	-3.7	0.057
COc1ccc(-c2cc(C(=O)NCc3cccs3)no2)cc1	/	/	/	.	/
CC1C/C(=C/c2cccs2)C(=O)/C(=C/c2cccs2)C1 (configuration not stated)	.	.	.	2.9	.
COc1ccccc1NC(=O)/C=C/c1ccc2c(c1)OCO2	/	/	/	5.1	.
CCOc1ncccc1C(=O)N1CCN(c2cccc(C)c2C)CC1	/	/	/	7.26	.
COc1cccc(NC(=O)N2CCN(c3nc(-c4cccc(OC)c4)cs3)CC2)c1	/	/	/	/	0.068
Cc1ccccc1Cn1cc(C)c(=O)[nH]c1=O	.	/	/	2.1	.
COc1cccc(NC2=Nc3cccc4cccc2c34)c1	/	.	.	/	/
O=C(OCC(=O)N1CCN(c2ccccc2)CC1)C1=COCCO1	.	.	.	/	/
COc1cc(C(=O)Nc2nc(C)c(Cc3ccc4c(c3)OCO4)s2)cc(OC)c1OC	.	.	.	2.6	0.11
Cc1c(NC(=O)/C(C#N)=C/c2ccccc2)c(=O)n(-c2ccccc2)n1C	/	/	/	-2.9	0.051
COc1ccc(N2C(=O)CC2(/C=C/c2ccccc2OC)C(=O)NC2CCCC2)cc1 (configuration not stated)	.	.	.	-4.7	0.054
